Experimental data published in PubChem BioAssay AID485364 (National Center for Advancing Translational Sciences (NCATS), 2010).
About 11,000 (3.1%) of roughly 360,000 compounds were called active. About 4% were inconclusive and are not listed. The call rests on the fitted dose curve; in most records, active means well fitted inhibition curve with a large enough effect; inconclusive means small, poorly fitted or top-dose-only effect; inactive means no such curve, though single readings can be large or run the other way. Shown is part of a subset that was picked to be rich in actives. A call without a number means that no potency is given here.

Target: Schistosoma mansoni thioredoxin glutathione reductase (TGR) (UniProt Q962Y6)
Test: qHTS Assay for the Inhibitors of Schistosoma Mansoni Peroxiredoxins; further: nearly all actives have a fitted effect of over 60% in size
Conditions: purified TGR, DTNB reduction, TNB absorbance 405 nm; series mostly up to 114 µM
Method in brief: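 Kinetic colorimetric format: TGR-catalysed, NADPH-driven DTNB reduction monitored via TNB absorbance. Enzyme dispensed at 20 nM; compound exposure 15 min at room temperature before reaction start.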
Potency means the concentration at half of the fitted maximal effect.

SMILES	Potency
CCC(CC)c1nn2cc(-c3ccccc3)nc2s1	inactive
CC(C)c1ccc(S(=O)(=O)Nc2ccc(O)c(Sc3nc4ccccc4s3)c2)cc1	inactive
CC(=O)c1cc(-c2ccccc2)[nH]c1N1CCCC1	50.1 µM (active)
Cc1cccc(NC(=O)c2ccc(COc3ccccc3[N+](=O)[O-])o2)n1	inactive
CCOC(=O)c1ccccc1NC(=O)c1sc2nc(-c3ccc(F)cc3)cn2c1C	inactive
Cc1cccc(OCCSc2nc3ccccc3n2CC(=O)N2CCCCC2)c1C	inactive
O=C(CCS(=O)(=O)c1ccc2c(c1)NC(=O)CO2)Nc1cccc(C(F)(F)F)c1	inactive
O=C(CSc1nnnn1-c1ccccc1)NCc1ccco1	79.4 µM (active)
COCCNC(=O)c1ccc2c(c1)N=C(C)c1cc(C)ccc1S2	inactive
CCOC(=O)CN1C(C(=O)c2ccccc2)=C(OC(=O)C(C)(C)C)c2ccccc2S1(=O)=O	inactive
Cc1ccc(F)cc1S(=O)(=O)N1CCC(c2nc3ccccc3s2)CC1	inactive
COc1ccc2c(c1OC)C(=O)OC2c1c(O)nc(SC)n(-c2ccccc2)c1=O (stereo not drawn)	7.94 µM (active)
C=CC1C(OC2OC(CO)C(O)C(O)C2O)OC=C(C(=O)OC)C1CC1CC(=O)CC(CC(=O)CCc2ccc(O)cc2)O1 (stereo not drawn)	inactive
Cc1[nH][nH]c(=O)c1C(c1ccc(-c2ccc(Cl)cc2)o1)c1c(C)[nH][nH]c1=O	25.1 µM (active)
Cc1cnc(C(=O)OCC(=O)Nc2ccc(Cl)cc2Cl)cn1	inactive
COC(=O)N(NC(=O)C(O)(C(C)C)C(C)C)c1ccccc1	inactive
CCOc1ccc(C(=O)N2CCN(CCc3ccccn3)CC2)cc1	inactive
O=C(Nc1ccc(F)cc1F)c1ccc2c(=O)n3c(nc2c1)CCCCC3	inactive
COc1ccc(-c2cn3c(n2)sc2cc(C(=O)Nc4ccccc4F)ccc23)cc1	inactive
Cc1ccc(C)c(N2CCN(CCCNC(=O)Nc3ccc(Cl)cc3)CC2)c1	inactive
Cc1ccc(/C=C(\C#N)C(=O)Nc2cccc3ncccc23)o1	20 µM (active)
CCC(C)c1ccc2oc(-c3ccc(NC(=O)c4cc5ccccc5o4)cc3)nc2c1 (stereo not drawn)	inactive
O=S(=O)(Nc1ccc2nc(-c3cccc(Cl)c3)oc2c1)c1ccccc1	inactive

SMILES	Potency
Cc1ccc(N=C2NC(=O)/C(=C/C=C/c3ccco3)S2)cc1C	44.7 µM (active)
O=C(Nc1cccc2cccnc12)c1cccc2c(Br)cccc12	inactive
COc1cccc(N2C(=O)CN(Cc3ccccc3)C2=S)c1	inactive
Cc1cccc(NC(=O)Cn2nc(-c3ccc(Cl)cc3)c3ccccc3c2=O)c1	inactive
O=C(NCc1ccncc1)C(=O)NCc1ccco1	inactive
CCOc1ccc(-c2nc(C)sc2CC(=O)O)cc1	inactive
CC(=O)N(C1=C(Cl)C(=O)c2ccccc2C1=O)c1ccc(C(=O)O)cc1	0.224 µM (active)
Cc1cccc(N2CCN(c3ccc(C(=O)O)cc3NC(=O)c3ccccc3F)CC2C)c1 (stereo not drawn)	inactive
N#CC1=C(N)Oc2c(sc3ccccc23)C1c1ccco1 (stereo not drawn)	31.6 µM (active)
Cc1ccc(N2C(=O)CC(N3CCSCC3)C2=O)c(C)c1 (stereo not drawn)	50.1 µM (active)
Cc1c(NC(=O)/C=C/C(=O)O)cccc1[N+](=O)[O-]	50.1 µM (active)
CCNC(=O)c1cc2n(n1)CCCN(Cc1ccc(C)cc1)C2=O	inactive
Cc1ccc(-c2c3c(=O)n(C)c(=O)n(C)c3cn2-c2ccccc2O)cc1	inactive
COc1cc2ccccc2cc1C(=O)Nc1cccc(-c2nc3ccccc3o2)c1	inactive
O=C1Cc2cc(S(=O)(=O)Nc3ccc(OC(F)(F)F)cc3)cc3c2N1CCC3	inactive
CC1CCN(S(=O)(=O)c2ccc3c(ccn3CCC(=O)NCc3ccc(N(C)C)cc3)c2)CC1	inactive
O=C(COc1ccccc1)OCc1cc(=O)n2nc(-c3cccs3)sc2n1	inactive
O=C(O)CC1=C(Nc2ccccc2)C(=O)N(c2ccccc2)C1c1ccc(Cl)cc1 (stereo not drawn)	39.8 µM (active)
Cc1nn(-c2ccccc2)c(Cl)c1/C=C/C(=O)c1ccc(O)cc1	inactive
O=C(COc1ccc(Cl)cc1)Nc1ccc(-c2nc3cc(Cl)ccc3o2)c(O)c1	inactive
CCOCCCNC(=O)c1c(NC(=O)c2nc(SC)ncc2Cl)sc2c1CCCC2	inactive
CCOc1ccc(OCC)c(Nc2nc3ccccc3n3nnnc23)c1	inactive
CCc1cc(CNC(=O)CC2C(=O)NCCN2CC2CCCCC2)on1 (stereo not drawn)	inactive

SMILES	Potency
OCc1cnc(SCc2ccc(F)cc2)n1Cc1ccc(F)cc1	inactive
CCOC(=O)c1ccccc1CN1C(=O)c2ccccc2S1(=O)=O	inactive
COc1cccc(N2CCN(C3CC(=O)N(c4ccc(Cl)cc4)C3=O)CC2)c1 (stereo not drawn)	39.8 µM (active)
Cc1ccc(CCNC(=O)C2CCN(c3nnc(-n4cccc4CNc4ccc(C)cc4)s3)CC2)cc1	inactive
COc1ccccc1NC(=O)CSc1nnc(-c2ccoc2C)n1CCc1ccccc1	inactive
O=C(Nc1ccc2nc(SCC(=O)N3CCCc4ccccc43)sc2c1)c1ccc(F)cc1	inactive
O=C(NC1CCCC1)c1cc(-c2ccccc2)on1	inactive
COc1ccc(C(=O)NC(=S)NC2CCCCC2)cc1	1.41 µM (active)
Cc1c(NC(=S)NCc2ccc(F)cc2)cccc1[N+](=O)[O-]	inactive
CCCn1c(=N)n(CC(O)COc2ccccc2OC)c2ccccc21 (stereo not drawn)	inactive
CCn1cc(C(=O)N2CCN(c3cc(C)ccc3C)CC2)c(=O)c2cc(S(=O)(=O)N(C)C3CCCCC3)ccc21	inactive
O=C(CSc1oc(-c2ccco2)nc1S(=O)(=O)c1ccccc1)c1ccc(Cl)cc1	inactive
FC(F)(F)c1cc(Nc2nc3ccccc3c3nncn23)ccc1Cl	inactive
C=CCn1c(CSc2nc3ccccc3s2)nnc1SCC(=O)NCc1ccco1	11.2 µM (active)
CC1=C(c2ccc(C)c(C)c2)S(=O)(=O)NC1=NCc1ccccc1Cl	inactive
O=C(NCC(c1ccc(Cl)cc1)N1CCOCC1)c1ccccc1F (stereo not drawn)	inactive
COc1ccc(CNc2nc(-c3ccccc3)nn2C(=O)c2ccccc2OC)cc1	inactive
CCOC(=O)CSc1nc(C)c(Oc2ccc(Cl)cc2Cl)c(=O)[nH]1	inactive
Cc1ccc(SCC(=O)NC(=O)NCc2ccco2)c(C)c1	inactive
Cc1cc(C)cc(-n2c(SCC(=O)NCC3CCCO3)nc3c([nH]c4ccccc43)c2=O)c1 (stereo not drawn)	inactive
CCn1c(COc2ccc(OC)cc2)nnc1SCC(=O)Nc1cc(OC)ccc1OC	inactive
O=C(NCc1ccco1)c1ccc([N+](=O)[O-])cc1Cl	inactive
